Results filed as inconclusive are left out. Values without a mark were called inactive. Active and inactive are the calls of the source. Calls come from the whole dose curve.
% is set by controls: 0 for no effect and ±100 for the full control effect; potency is the fitted concentration of half-maximal effect.

Sequence of D(2) dopamine receptor (Homo sapiens) (P14416 whole entry, looked up): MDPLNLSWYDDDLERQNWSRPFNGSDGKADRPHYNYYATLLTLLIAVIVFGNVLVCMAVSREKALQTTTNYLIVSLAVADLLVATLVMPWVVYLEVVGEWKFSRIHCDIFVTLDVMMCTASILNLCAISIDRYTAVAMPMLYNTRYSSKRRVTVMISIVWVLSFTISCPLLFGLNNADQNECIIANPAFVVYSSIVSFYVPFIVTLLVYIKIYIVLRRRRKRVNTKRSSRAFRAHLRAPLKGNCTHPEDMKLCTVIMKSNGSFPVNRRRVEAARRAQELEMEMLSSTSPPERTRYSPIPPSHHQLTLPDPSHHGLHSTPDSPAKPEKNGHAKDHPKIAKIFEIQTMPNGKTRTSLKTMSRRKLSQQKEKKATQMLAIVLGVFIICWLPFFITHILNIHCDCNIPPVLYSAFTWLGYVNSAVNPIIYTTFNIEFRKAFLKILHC

The target of this test is D(2) dopamine receptor (Homo sapiens) (UniProt P14416). As to the kind of experiment: Dopamine D2 receptor (DRD2) small molecule agonists, cell-based qHTS assay (AID 1963594). Note: nearly all actives have a fitted effect of over 35% in size. The conditions noted are these: HEK293-DRD2 cAMP HTRF, agonist mode, 30 min; series mostly up to 92.4 µM; activation: at the top concentration. An excerpt:
National Center for Advancing Translational Sciences [NCATS]
Division of Preclinical Innovation [DPI]
U.S. Environmental Protection Agency [EPA]
National Institutes of Environmental Health Sciences [NIEHS]
National Toxicology Program [NTP]
U.S. Food and Drug Administration [FDA]
DRD2 is the D2 subtype of the dopamine receptor, which is coupled to Gi subtype of G protein-coupled receptor. This G protein-coupled receptor inhibits adenylyl cyclase activity. The DRD2-HEK293 cell line stably expressing D2 dopamine receptor can be used for screening agonists and antagonists of interactions between D2 and its ligands. The Hek293-DRD2 cAMP assay is based on HTRF technology. It measures changes of cAMP accumulation in response to Gi coupled GPCR activation or inhibition.
Tox21 Assay Protocol Summary:
DRD2-Hek293 cells were dispensed at 600 cells/3uL/well in 1536-well white plates using a Multidrop Dispenser. After the assay plates were incubated at a 37 C/5% CO2 incubator for 24 h, 1 uL of Ro20-1724 at final concentration of 0.1 mM was transferred to the assay plate by a Flying Reagent Dispenser. Following Ro20-1724 addition, 23 nL of compound dissolved in DMSO, positive controls or DMSO only was added to the assay plates via Wako pintool station. The assay plates were incubated at room temperature for 10 min. Next, 1 uL of NKH477 at 200nM was added into the plates. After the assay plates were incubated at room temperature for an additional 30 min, 2.5 ul/well of cAMP-d2 and 2.5 ul/well of anti-cAMP-cryptate were added respectively into the assay plates using a Flying Reagent Dispenser. The plates were incubated at room temperature for 1 h. The fluorescence intensity in the plates was measured at 340 nm excitation and 665 & 620 nm emission by an Envision plate reader.
For the compound `CC1CCC(=O)C1=O` (stereo not given), the “activation” value was 8.34%.

Take `CCCCCCCCS(=O)C(C)Cc1ccc2c(c1)OCO2` (stereo not given): the “activation” value was 0.03%.

For the compound `CCCCCCCCCCCCN(CCCCCCCCCCCC)CCCCCCCCCCCC`, the “activation” value is -9.21%.

As to `O=C(CN1CCNCC1)NC1CCCCC1`, the “activation” value is -0.416% [at 42.5 µM].

As for `CCC(C)(C)OC`, the “activation” value was -2.09%.

Take `O=C(Oc1cccc2cccnc12)c1ccccc1`: the “activation” value is 12.3% [at 42.5 µM].

With `CCC(C)COC(C)=O` (stereo not given), the “activation” value is 2.04%.

Take `COC(=O)C1=C(C)NC(C)=C(C(=O)OCC(C)=O)C1c1ccccc1[N+](=O)[O-]` (stereo not given): the “activation” value is -3.14% [at 42.5 µM].

For the compound `CC(=O)Nc1ccc(/C=N/NC(N)=S)cc1`, the “activation” value was 16.8% [at 42.5 µM].

Take `OC[C@H]1O[C@@H](n2cnc3c(=S)nc[nH]c32)[C@H](O)[C@@H]1O`: the “activation” value is -5.7% [at 42.5 µM].

For the compound `CCC(C)OC(C)CC` (stereo not given), the “activation” value was -7.48%.

In the case of `Cc1nc([N+](=O)[O-])cn1-c1ccc([N+](=O)[O-])cc1`, the “activation” value was -1.66% [at 42.5 µM].

As to `CCCCCCCCCO`, the Potency is 43.3 µM (active).

`CNC(=S)NN`: the “activation” value was 16.9%.

Consider `C#CC(O)C(CC)CCCC` (stereo not given), for which the “activation” value is 1.78%.

Regarding `CC(C)(C)C1CCC(CC2=C(O)c3ccccc3C(=O)C2=O)CC1` (stereo not given), the “activation” value was 2.37% [at 42.5 µM].

Take `C/C(C=O)=C\c1ccccc1`: the “activation” value was -0.979%.

In the case of `Cc1ccccc1S`, the “activation” value is 1.26% [at 42.5 µM].

Take `O=C(O)CCSSCCC(=O)O`: the “activation” value was 0.0145%.

Regarding `CCN1/C(=C/C=C/c2sc3ccccc3[n+]2CC)Sc2ccccc21`, the Potency was 14.6 µM (active).

As for `CCOc1ccc(C(=O)OCCN(CC)CC)cc1`, the “activation” value was -17% [at 42.5 µM].

As to `C=C(C)C(=O)OCCCCCCCCCCCCCCCCCC`, the activation is -1.1% [at 19 µM].

Regarding `O=C(Cl)c1c(Cl)cccc1Cl`, the “activation” value is -2.59%.

Regarding `COc1ccc2cc(CCC(C)=O)ccc2c1`, the “activation” value is 18.1% [at 42.5 µM].

`CCCCCCCCNC`: the “activation” value was 6.24%.

In the case of `C/C=C(\C)C(C)=O`, the “activation” value was -1.76%.

Turning to `Cc1cc(O)c2c(c1)C(=O)c1cc(O)cc(O)c1C2=O`, the Potency entry was “inactive”.

On to `OC/C=C/c1ccccc1`, for which the “activation” value was 2.68%.

For the compound `O=[N+]([O-])c1ccc(NCCO)c(OCCO)c1`, the “activation” value is 0.471%.

In the case of `CCCCN(CCCC)CC(O)c1cc(Cl)cc2c1-c1ccc(Cl)cc1/C2=C/c1ccc(Cl)cc1` (stereo not given), the “activation” value was -6.89% [at 42.5 µM].

For `C=CC(=O)OCCCCCCOC(=O)C=C`, the Potency result is “inactive”.

As to `Cc1cc(=O)oc2cc(N(C)C)ccc12`, the “activation” value was -0.506%.

Consider `CSc1ccc(C=O)cc1`, for which the “activation” value was -0.36%.

Take `Nc1c[n+](N2CCOCC2)no1`: the “activation” value was -1.52% [at 42.5 µM].

As for `C[C@H]1[C@@H](c2ccccc2)NC(=O)N1C`, the “activation” value is 3.19%.

Regarding `CCCC(=O)OC[C@@H](OC(=O)CCC)[C@@H](OC(=O)CCC)[C@H](Cn1c2nc(=O)[nH]c(=O)c-2nc2cc(C)c(C)cc21)OC(=O)CCC`, the “activation” value is 3.89% [at 42.5 µM].

`CN(C)CCOC(c1ccccc1)c1ccccc1` (tested in a mixture with another compound): the “activation” value was 4.31%.

In the case of `COc1cc(Nc2c(C#N)cnc3cc(OCCCN4CCN(C)CC4)c(OC)cc23)c(Cl)cc1Cl`, the “activation” value is -24.2% [at 42.5 µM].

`Cc1ccc2c(Br)cc(Br)c(O)c2n1`: the “activation” value is -3.76% [at 42.5 µM].

As to `O=[N+]([O-])c1ccc(Nc2ccc(Nc3ccccc3)c(S(=O)(=O)O)c2)c([N+](=O)[O-])c1`, the “activation” value was -2.66%.
